TRHR ag – activates the human TRH receptor; activation, % at 2 µM; P34981; 0.18% of 360,000 active; TRHR cells, calcium flux fluo-8, FDSS agonist mode; AID 493084; note: 0% is about no effect
Target sequence (P34981 whole entry, looked up): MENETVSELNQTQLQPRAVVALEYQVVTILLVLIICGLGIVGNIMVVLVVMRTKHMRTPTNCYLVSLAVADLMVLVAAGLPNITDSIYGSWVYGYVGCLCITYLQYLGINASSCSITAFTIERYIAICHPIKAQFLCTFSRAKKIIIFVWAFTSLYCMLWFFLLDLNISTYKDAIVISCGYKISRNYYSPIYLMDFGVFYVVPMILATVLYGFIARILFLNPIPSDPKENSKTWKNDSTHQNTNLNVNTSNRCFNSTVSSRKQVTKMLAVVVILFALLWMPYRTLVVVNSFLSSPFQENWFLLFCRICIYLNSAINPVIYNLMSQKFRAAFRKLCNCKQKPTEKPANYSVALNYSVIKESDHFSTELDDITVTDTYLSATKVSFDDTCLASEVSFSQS
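In this calcium-flux screen, cells bearing human TRHR are dye-loaded with fluo-8, baselined for 10 cycles, then exposed to library compounds; positive kinetic calcium responses during the agonist phase mark hits, with TRH as control.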
TRHR enhancer – TRH receptor (human) allosteric enhancement; TRHR cells, fluo-8 calcium fluorescence, EC20 TRH enhancement; P34981; enhancement, % at 2 µM; 0.66% of 360,000 active; in the data active = enhancement above about 30%; note: 0% is about no effect
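TRHR-expressing cells loaded with fluo-8 calcium dye were read kinetically (ex 480/em 530) during compound addition, then stimulated with an EC20 of TRH (10 nM final). Enhancement of the Gq-mediated intracellular calcium response was scored.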
D1 antagonist – antagonists of human D1 dopamine receptor. 3.2% of 360,000 active. activity change, negative = inhibition, % at 10 µM. AID 504652. HEK293 TREx D1 cells, calcium flux, dopamine EC80; stronger effect = lower value. P21728; in the data active = activity change below about -30%; note: % is set by controls: 0 for no effect and ±100 for the full control effect
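Allosteric or orthosteric antagonism assessed as attenuation of the calcium response to EC80 dopamine, added 180 s after compound, in induced HEK293 Trex D1 cells loaded with no-wash calcium dye.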
D1 ag – agonists of human D1 dopamine receptor. HEK293 T-REx D1 cells, calcium flux, agonist mode. activation, % at 2 µM. 1% of 360,000 active. AID 504660; note: 0% is about no effect
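Agonism was scored from calcium flux recorded over 180 s (1 read/s) after pintool compound addition, following a 10-cycle baseline. Cells were inducible force-coupled HEK293 TREx D1, plated overnight at 30 C and loaded with no-wash calcium dye.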
D1 potentiator – human D1 dopamine receptor positive modulation. P21728. HEK293 TREx D1 cells, calcium flux, dopamine EC20 potentiation. potentiation, % at 10 µM. 0.036% of 360,000 active; in the data active = potentiation above about 30%; note: 0% is about no effect
* hit, by the source's call. Most compounds without a hit are left out; they make up all but 4.6% or so of the library. Cut-off read from the data, not from the text of the source, unless noted: active = activation above about 30%; inactive = the rest.

Results for COc1ccccc1C(=O)NC(=O)COC(=O)CN1C(=O)NC2(CCCCC2C)C1=O (stereo unspecified) ?
TRHR ag: 0; TRHR enhancer: 4; D1 antagonist: 8; D1 ag: 1; D1 potentiator: 0

What do the screens show for `O=S(=O)(Nc1cc(Br)cc2cccnc12)c1ccccc1`?
TRHR ag: 1; TRHR enhancer: 2; D1 antagonist: 0; D1 ag: 3; D1 potentiator: 2

How did O=C1CC(c2ccccc2)C(C(=O)Nc2ccccc2F)N1 (stereo unspecified) do in these assays?
TRHR ag: 0; TRHR enhancer: 3; D1 antagonist: -32*; D1 ag: -4; D1 potentiator: -1

Results for CCC(C)N1C(=O)/C(=C/c2c(NCCCOC(C)C)nc3c(C)cccn3c2=O)SC1=S (stereo unspecified) ?
TRHR ag: 34*; TRHR enhancer: -6; D1 antagonist: -6; D1 ag: 81*; D1 potentiator: -5

What do the screens show for `COc1cc(NC(=O)CC2C(=O)N(c3ccccc3)C(=O)N2Cc2ccc(F)cc2)cc(OC)c1` (stereo unspecified)?
TRHR ag: 0; TRHR enhancer: -8; D1 antagonist: -3; D1 ag: 1; D1 potentiator: -3

Results for COc1cccc(C(=O)c2c[nH]c(C(=O)NCc3cccnc3)c2)c1 ?
TRHR ag: 0; TRHR enhancer: 1; D1 antagonist: -14; D1 ag: 4; D1 potentiator: -4

Results for CNCCC1Sc2ccccc2Oc2ccccc21 (stereo unspecified) ?
TRHR ag: 1; TRHR enhancer: 12; D1 antagonist: 11; D1 ag: 81*; D1 potentiator: -8

How did CCOC(=O)c1c(C)oc2c(Cl)cc(NS(=O)(=O)c3ccc(Cl)c(C)c3)cc12 do in these assays?
TRHR ag: -1; TRHR enhancer: 0; D1 antagonist: -31*; D1 ag: 13; D1 potentiator: -3

Results for CC1=C(C(=O)Nc2cccc(C(F)(F)F)c2)C(c2ccccn2)n2ncnc2N1 (stereo unspecified) ?
TRHR ag: 0; TRHR enhancer: 2; D1 antagonist: 12; D1 ag: 1; D1 potentiator: -1

How did CCOC(=O)c1ccc(NC(=O)Cn2nnc(-c3ccc(C(F)(F)F)cc3)n2)cc1 do in these assays?
TRHR ag: 0; TRHR enhancer: 44*; D1 antagonist: 18; D1 ag: 1; D1 potentiator: -2

How did CCCCC(CC(O)COCCC)c1n[nH]c(=S)n1-c1ccccc1 (stereo unspecified) do in these assays?
TRHR ag: 1; TRHR enhancer: -3; D1 antagonist: -45*; D1 ag: 5; D1 potentiator: -2

How did Cc1ccc(C(=O)N/N=C/c2cccc(OC(=O)/C=C/c3ccco3)c2)cn1 do in these assays?
TRHR ag: 0; TRHR enhancer: -7; D1 antagonist: -17; D1 ag: 0; D1 potentiator: -6

What do the screens show for `CCCC(=O)Nc1ccc2c(c1)C(=O)NC2=O`?
TRHR ag: 0; TRHR enhancer: 4; D1 antagonist: -19; D1 ag: 0; D1 potentiator: -5

What do the screens show for `CCCCCCCN1CCN=C1N(C)C`?
TRHR ag: 0; TRHR enhancer: -2; D1 antagonist: -35*; D1 ag: 0; D1 potentiator: -5

Results for CCc1ccc(NC(=O)C(C)OC(=O)c2cc(=O)[nH]c3ccc(S(=O)(=O)Nc4ccc(F)cc4)cc23)cc1 (stereo unspecified) ?
TRHR ag: 0; TRHR enhancer: -20; D1 antagonist: -37*; D1 ag: 3; D1 potentiator: -12

What do the screens show for `CCOC(=O)c1c(NC(=O)CN2CCN(C(=O)c3ccco3)CC2)sc(C)c1C`?
TRHR ag: 0; TRHR enhancer: -2; D1 antagonist: -32*; D1 ag: 126*; D1 potentiator: -5

How did CNC(=O)Nc1ccc2snnc2c1 do in these assays?
TRHR ag: -1; TRHR enhancer: 16; D1 antagonist: 0; D1 ag: 8

How did Cc1cccc(N(C)C(=O)CCS(=O)(=O)c2ccc3c(c2)oc(=O)n3C)c1 do in these assays?
TRHR ag: 1; TRHR enhancer: 7; D1 antagonist: -5; D1 ag: 2; D1 potentiator: -3

How did COc1ccc(C2CC(=O)c3cnc(NC(=O)c4ccccc4)nc3C2)cc1OC (stereo unspecified) do in these assays?
TRHR ag: 0; TRHR enhancer: 2; D1 antagonist: -9; D1 ag: -3; D1 potentiator: -8

Screens (PubChem)
